High-throughput results: PubChem BioAssay, National Center for Advancing Translational Sciences (NCATS)
Rows were chosen to be rich in hits. Some 11% of all compounds tested hit in one or more screens of this group.
Sm TGR inh = inhibitors of Schistosoma mansoni thioredoxin glutathione reductase. purified TGR, DTNB reduction, TNB absorbance 405 nm. AID 485364. hit rate 3% among 360,000. Q962Y6. Potency, µM (titrated, usually from 114 µM), without a hit: top-dose activity change, negative = inhibition, usual class: inhibitors; further: on the % scale 0 is the no-effect control and ±100 the full control effect; nearly all actives have a fitted effect of over 60% in size
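Kinetic colorimetric format: TGR-catalysed, NADPH-driven DTNB reduction monitored via TNB absorbance. Enzyme dispensed at 20 nM; compound exposure 15 min at room temperature before reaction start.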
Pf growth 96h = P. falciparum growth inhibition at 96 hours; Potency, µM (top dose mostly 28.7 µM), inactives show at the highest dose activity change, negative = inhibition, most hits filed as inhibitors; hit rate 6.9% among 320,000; AID 504834; P. falciparum luciferase reporter growth, 96 h; further: on the % scale 0 is the no-effect control and ±100 the full control effect
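Readout is luminescence from an integrated firefly luciferase in P. falciparum. Red cells, 2% hematocrit and 0.05% parasitemia final, were cultured with compound through two parasite generations (96 hours) at 37 C, 5% CO2.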
Pf growth 48h = P. falciparum growth inhibition at 48 hours (one generation); P. falciparum luciferase growth in erythrocytes, 48 h; Potency, µM (titrated, usually from 28.7 µM), inactives show top-dose activity change, negative = inhibition, most hits filed as inhibitors; hit rate 5.9% among 310,000; further: on the % scale 0 is the no-effect control and ±100 the full control effect
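Luminescence readout; reporter = integrated firefly luciferase in P. falciparum. RBC culture at 2% hematocrit, 0.1% parasitemia final, 37 C/5% CO2; decreased signal taken as growth inhibition.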
NS1 inh = blocks influenza NS1 protein function; hit rate 0.4% among 270,000; AID 2326; Potency, µM (doses to about 46.1 µM), for the others: at the top dose activity, positive = more growth; calls by dose curve; further: actives are rising curves; nearly all actives have a fitted effect of over 50% in size
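Recovery from NS1-induced slow growth read by OD600 in budding yeast switched to galactose assay medium (pH 6.0, -URA) at 1:100 dilution. Compound 23 nl per well; the matching strain lacking NS1 serves as control.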
AMA1-RON2 inh = inhibitors of Plasmodium falciparum AMA1-RON2 interaction | AlphaScreen AMA1-biotinylated RON2 peptide binding | Potency, µM (doses to about 58.2 µM), for the others: at the top dose activity change, negative = inhibition, usual class: inhibitors | hit rate 0.2% among 360,000;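 further: 0% = vehicle wells and -100% = peptide control; nearly all actives have a fitted effect of over 45% in size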
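AMA1 (3D7) with his tag at 25 nM final met compounds first, then biotinylated RON2 peptide at 25 nM; detection used donor plus acceptor beads, 10 µg/mL apiece, read by AlphaScreen after 30 min at room temperature.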
* = called active by the depositor; ? = inconclusive; / = no result given; [ ] = dose if it differs, or a comment. Unless noted, the call rests on the fitted dose curve; in most records, active means well fitted curve in the direction sought with a large enough effect; inconclusive means small, poorly fitted or top-dose-only effect, or another doubt; inactive means no such curve, though single readings can be large; an effect the other way counts as inactive or inconclusive. Potency means the concentration at half of the fitted maximal effect.

SMILES | Sm TGR inh | Pf growth 96h | Pf growth 48h | NS1 inh | AMA1-RON2 inh
CC(C)(C)n1[nH]c2c3c(ccc2c1=O)C(=O)c1ccccc1C3=O | -5% | / | 1.3µM* | -8% | -10%
Cc1ccc2[nH]c(CCN(C)C)c(CN3CCOCC3)c2c1 | -32% | 2.3µM* | 13µM* | / | 2%
O=C(NCCSCc1ccco1)c1ccc(=O)[nH]c1 | 35µM* | -10% | -4% | 6% | 5%
CCC(NC(=O)CCl)c1ccc(C)cc1 (stereo unspecified) | ? | 1.3µM* | 5.9µM* | 1% | 12%
Cc1ccc2c(c1)[C@H]1[C@H](CO2)[C@H](c2ccccc2)[C@]2(C)C(=O)Nc3cc(F)c(F)cc3C(=O)N12 | / | / | / | / | -12%
Cc1ccc(N2C(=O)[C@@H]3[C@H](C2=O)C2c4ccccc4C=CN2[C@@H]3C(=O)c2ccco2)cc1 (stereo partly specified) | 28µM* | -6% | ? | ? | 0%
CCOc1ccc(CCNC(=O)CN2CCN(Cc3ccccc3F)C2=O)cc1OCC | 16% | 1.5µM* | ? | 1% | 0%
COc1ccccc1CNC(=O)C(C)n1nc(C)c2c(C)n(-c3ccccc3)nc2c1=O (stereo unspecified) | -8% | ? | ? | 5% | -3%
COc1ccc(C2CC(c3ccc(OC)cc3O)=NN2C(=O)c2ccccc2)cc1 (stereo unspecified) | 13% | ? | -14%[0.00184 µM] | 2% | -7%
COc1ccccc1Nc1nc(-c2ccc3c(c2)NC(=O)CO3)cs1 | 4% | 0% | 0% | 6% | 5%
CC(C)(C)c1ccc(OCC(O)CN(CCO)CC(O)Cn2ccc3ccccc32)cc1 (stereo unspecified) | -2% | ? | 12µM* | -4% | -2%
COc1ccc(-c2nn(-c3ccccc3)cc2CO)cc1OC | 0% | -12% | 13µM* | -8% | 0%
O=C(NCCc1ccc(OC(F)F)cc1)C1CC(=O)N(c2ccc3c(c2)OCCO3)C1 (stereo unspecified) | 7% | 13% | -18% | / | 0%
Cc1ccc(N(Cc2cc3ccc(C)cc3[nH]c2=O)C(=O)c2ccco2)cc1 | 2.2µM* | 239% | -11% | 2% | 5%
Cn1cc(CN2CCN(Cc3ccccc3)CC2)c(-c2cccc(Cl)c2)n1 | 32µM* | ? | ? | 0% | 20%
CC(C(=O)Nc1ccc(OC(F)(F)F)cc1)N1Cc2ccccc2C1=O (stereo unspecified) | -2% | / | / | / | /
C=CCn1c(SCc2csc(C)n2)nc2sc3c(c2c1=O)CCC(C)C3 (stereo unspecified) | 0% | ? | 12µM* | 16% | 3%
COc1ccc(NC(=O)CCCn2c(=O)c3sccc3n(Cc3ccc(C)cc3)c2=O)cc1 | 1% | 3% | -11% | 24% | -1%
Nc1c(S(=O)(=O)c2cccs2)c2nc3ccccc3nc2n1CC1CCCO1 (stereo unspecified) | -17% | 15% | ? | -42% | 8%
CC(C)n1c(C(F)(F)F)nc2cc(C(=O)N3CCCCC3)ccc21 | -13% | -6% | ? | -14% | -8%
Cc1ccc(S(=O)(=O)CCC(=O)c2ccc(F)cc2)cc1 | -17% | 66% | 26% | 5% | 5%
Cc1ccc2nc(-c3ccccc3O)c(Nc3ccc4c(c3)OCCO4)n2c1 | -10% | 12µM* | 12µM* | 19% | 49%
Cc1cc(O)cc(=O)n1Cc1ccco1 | 0% | ? | 30% | 9% | 0%
COc1cc2c(cc1OC)CN(C(=O)CN1CCN(S(=O)(=O)c3ccccc3)CC1)CC2 | -23% | 13µM* | ? | -18% | -6%
COc1ccc(C(C(=O)NCCC(C)C)N(CCCO)C(=O)c2snc(C(N)=O)c2N)cc1OC (stereo unspecified) | -3% | -6% | -19% | ? | -8%
SMILES | Sm TGR inh | Pf growth 96h | Pf growth 48h | NS1 inh | AMA1-RON2 inh
CCc1cc2cc(C)cc(C)c2nc1SCC(=O)N1CCN(C(=O)c2ccco2)CC1 | -19% | 8.3µM* | -24% | -79% | 0%
C=CCOc1ccc(/C=C2\SC(=Nc3cccnc3)NC2=O)cc1 | -1% | 10µM* | ? | 4% | 4%
COc1cc2c(cc1OC)CN(CC(=O)NC(=O)NC1CCCCC1)CC2 | -3% | -4% | -22% | / | 18%
Cc1ccc(C(=O)Nc2ccc(N3CCN(C)CC3)cc2)c(Cl)c1 | 10% | 10µM* | 110% | 8% | -4%
CC(=O)Nc1ccc(NC(=O)CN(c2ccc([N+](=O)[O-])cc2)S(=O)(=O)c2ccccc2)cc1 | 11% | 2.9µM* | 22% | 1% | -6%
COc1cc(CN2CCN(Cc3c[nH]c4ccccc34)CC2CCO)cc(OC)c1 (stereo unspecified) | -3% | 10µM* | -21% | 25% | -7%
CCC(=O)N1CCN(c2ccccc2NC(=O)COc2ccc(C(C)C)cc2)CC1 | 0% | ? | 10µM* | -31% | 8%
O=C(Nc1ccc(F)cc1)c1cc(-c2ccccn2)nc2c(Cl)cccc12 | -19% | -22% | 2% | 7% | -2%
Cc1ccc(S(=O)(=O)N(CC(=O)NCc2ccco2)C2CCCCC2)cc1 | 45µM* | ? | ? | -12% | ?
O=[N+]([O-])c1cccc(/C=N/Nc2nc(NCc3ccccc3)nc(N3CCOCC3)n2)c1O | 0% | ? | 6.6µM* | 1% | -82%
Cc1c(NC(=O)CSCc2c(F)cccc2Cl)c(=O)n(-c2ccccc2)n1C | 0% | 52%[1.15 µM] | 2%[5.75 µM] | / | 3%
CCN(CC)c1ccc(/C=C2/SC(=O)N(C(C)C)C2=O)o1 | 11µM* | ? | ? | -45% | -2%
CCOC(=O)c1ccc(NC(=O)C(C)NS(=O)(=O)c2ccc(OC)cc2)cc1 (stereo unspecified) | -10% | 3% | ? | -12% | -9%
CCCCSc1nc(C)cc(C)c1S(=O)(=O)c1ccccc1C | 10% | 10µM* | ? | -4% | 63%
COc1cc(-c2csc(NC3CCCCC3)n2)cc(OC)c1OC | -12% | ? | 12µM* | 30% | -19%
O=C(CCl)Nc1ccc2c(c1)OCO2 | 16µM* | 15µM* | ? | / | -1%
O=C(Nc1cnn(Cc2ccc(Cl)c(Cl)c2)c1)C12CC3CC(CC(C3)C1)C2 | 2% | 7.4µM* | 13µM* | 17% | -16%
CCc1nc2ccc(C(=O)Nc3ccc(NC(C)=O)cc3)cn2c1N(C)CCC(C)C | / | / | / | / | -4%
CC(C)OC(=O)c1c(NC(=O)COc2cccc(Br)c2)sc2c1CCCC2 | 2% | / | / | / | /
CCCn1nc(C(=O)N2CCN(S(=O)(=O)c3ccc(C)c(C)c3)CC2)c2ccccc2c1=O | -7% | ? | 12µM* | / | -11%
CO/N=C(\C(=O)N[C@@H]1C(=O)N2C(C(=O)O)=C(COC(C)=O)CS[C@@H]12)c1csc(N)n1 | / | 0% | 1% | / | /
CCOCC(=O)Nc1cc(C(F)(F)F)ccc1Oc1cccc(Br)c1 | -27% | 0.47µM* | ? | -42% | 61%
O=C(N=C1SC2CS(=O)(=O)CC2N1c1cc(Cl)ccc1Cl)C1CCCO1 (stereo unspecified) | 1% | 50% | 50% | -10% | 3%
COc1ccc(CN2CCCC(CO)(Cc3ccc(F)cc3)C2)c(OC)c1OC (stereo unspecified) | -31% | 12µM* | -17% | 0% | 0%
O=C(Nc1ccc(S(=O)(=O)N2CCCCCC2)cc1)c1cc(=O)c2ccccc2o1 | 0% | / | / | / | /
